# Laboratory results: PubChem BioAssay (NCI)
# The panel holds about 83,000 compounds, 20% with a hit somewhere; the sample as a whole holds those more often.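 In brief: 96-well plates, 48 h treatment, single concentration, percent growth endpoint.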 Values without a mark were called inactive. Active and inactive are the calls of the source. Rule for the calls: active = growth percent below 10; inactive = the rest.
# Assays:
# Experiment in all cases: NCI-60 one-dose screen, 48 h (100 = growth as untreated, 0 = no growth, -100 = all killed)
# Conditions in all cases: 10 µM unless noted
# [1] = test system: NCI-H23 lung
# [2] = test system: NCI-H226 lung
# [3] = test system: NCI-H322M lung
# [4] = test system: HOP-62 NSCLC
# [5] = test system: NCI-H460 lung
# [6] = test system: HOP-92 NSCLC
# [7] = test system: NCI-H522 lung
# [8] = test system: A549/ATCC NSCLC
# [9] = test system: 786-0 renal
# [10] = test system: COLO 205 colon
Structure (SMILES),growth [1],growth [2],growth [3],growth [4],growth [5],growth [6],growth [7],growth [8],growth [9] [%],growth [10]
COc1cccc(-c2nc3sccn3c2/C=C/C(=O)c2ccc(C(F)(F)F)cc2)c1,95%,88.6%,87.5%,100%,83.7%,66.4%,55.6%,85.1%,82.1,102%
Cc1nn(-c2ccccc2)c(Cl)c1/C=C(/NC(=O)c1ccccc1)c1nc2ccccc2[nH]1,106%,108%,90.3%,99%,109%,82.6%,86.6%,90%,90.2,83.6%
CCCCCCN(CCCCCC)c1ccc(/C=C2/SC(=O)N(c3nc(N4CCCC4)nc(N4CCCC4)n3)C2=O)c(C)c1,47.2%,92.5%,99%,119%,57.5%,-3.12% (active),53.2%,54.2%,63.5,82.1%
COc1ccc(C2=NN(C(=O)c3cc(OC)c(OC)c(OC)c3)C(c3ccc(Cl)cc3)C2)cc1OC (stereo not given),-7.6% (active),58.3%,55.7%,44.1%,14.3%,31.6%,4.89% (active),29.4%,22.5,12.3%
Cc1ccc(Cl)c(NS(=O)(=O)c2ccc(-c3cnc(C4CC4)o3)cc2)c1,36.2%,33.8%,44.4%,42.7%,14.3%,73.9%,3.84% (active),26.5%,27.8,-0.408% (active)
O=C(O)c1ccc2c(c1Cl)C(=O)c1ccccc1C2=O,93.4%,103%,102%,82.5%,102%,109%,106%,116%,91.1,115%
CCOC(=O)C/C(C)=N\NC(=O)c1ccncc1,101%,112%,90.6%,97.7%,103%,-2.59% (active),95.3%,105%,92.1,124%
CC1CC(C(C)(C)C)C(=O)C(C(C)(C)C)C1 (stereo not given),109%,98.8%,107%,105%,108%,85%,90.8%,100%,100,115%
CNC(=O)NCC1OC(n2cnc3c(NC(=O)Nc4ccccc4)ncnc32)C(O[Si](C)(C)C(C)(C)C)C1CC(=O)N(C)OC (stereo not given),48.2%,40.6%,78.8%,60.3%,18.1%,-34.3% (active),65.9%,2.06% (active),47.4,-100% (active)
c1cc2ccc3cc2cc1CNCCOCCNCc1ccc2ccc(cc2c1)CNCCOCCNC3,-52.6% (active),-29.4% (active),-10.7% (active),-10.2% (active),-9.48% (active),-31.5% (active),-61.6% (active),0.178% (active),43.5,-53.2% (active)
COc1cc2c(cc1-c1c(C)noc1C)ncc1nc(C3CCCCC3)n(C3CCC(OC(F)F)CC3)c12 (stereo not given),40.8%,62.2%,54.7%,38.3%,37.3%,1.82% (active),-12.2% (active),25.3%,41.4,1.16% (active)
N#Cc1nc2c(S(=O)(=O)c3ccc(Cl)cc3)c(N)n(Nc3cccc(Cl)c3)c2nc1C#N,44.7%,85.2%,30.8%,40.2%,65.7%,-33.2% (active),57.3%,43.3%,43.9,72.5%
Cc1cc(NCc2cc(Nc3ccnc4cc(Cl)ccc34)ccc2F)nc(N2CCSCC2)n1,26.9%,84.6%,43.2%,-41.6% (active),6.39% (active),37.7%,-23.6% (active),39%,15.5,-38.5% (active)
Cc1ccc(NS(=O)(=O)c2ccc3c(c2)C(=O)CC(c2ccc(C(=O)C(C)C)cc2)N3)cc1C (stereo not given),44.1%,57.7%,67.2%,69.1%,53.9%,67.9%,60.5%,52.4%,86.3,59.4%
